PubChem BioAssay (NCATS)
Results filed as inconclusive are left out. Values without a mark were called inactive. Activity calls are given as the source filed them. The call rests on the fitted dose curve; in most records, active means well fitted curve in the direction sought with a large enough effect in the repeat runs; inconclusive means weak or mixed curves; inactive means no such curve, though single readings can be large; an effect the other way counts as inactive or inconclusive. Where a SMILES comes first, the peptide text is derived from it.

target: Cytochrome P450 2D6 (Homo sapiens) (UniProt P10635); test: Cytochrome P450 family 2 subfamily D member 6 (CYP2D6) small molecule antagonists: luciferase biochemical (cell-free) qHTS assay (AID 1645840); conditions: P450-Glo CYP2D6 enzyme, luciferin luminescence, 1 h; series mostly up to 57.4 µM; activity change, negative = inhibition: at the top concentration; further: nearly all actives have a fitted effect of over 55% in size; on activity change, negative = inhibition: on the % scale 0 is the no-effect control and ±100 the full control effect
Sequence (P10635 whole entry, looked up): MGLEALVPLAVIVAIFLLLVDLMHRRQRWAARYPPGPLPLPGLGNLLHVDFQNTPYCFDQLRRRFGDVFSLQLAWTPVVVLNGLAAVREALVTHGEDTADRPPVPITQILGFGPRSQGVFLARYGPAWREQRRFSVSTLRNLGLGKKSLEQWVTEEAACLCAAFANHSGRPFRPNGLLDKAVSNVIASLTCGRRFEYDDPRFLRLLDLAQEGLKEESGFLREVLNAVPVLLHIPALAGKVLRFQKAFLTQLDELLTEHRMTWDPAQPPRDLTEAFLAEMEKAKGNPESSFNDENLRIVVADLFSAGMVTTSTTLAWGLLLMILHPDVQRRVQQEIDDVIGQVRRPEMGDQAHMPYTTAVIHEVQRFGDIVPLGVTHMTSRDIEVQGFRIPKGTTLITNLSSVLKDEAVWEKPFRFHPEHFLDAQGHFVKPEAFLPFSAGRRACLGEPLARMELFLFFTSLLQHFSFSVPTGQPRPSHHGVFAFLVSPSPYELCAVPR
Procedure, shortened: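 P450-Glo CYP2D6 system: proluciferin substrate converted by enzyme to luciferin, read by luminescence proportional to activity. Enzyme-substrate mix with compound 10 min at room temperature, then NADPH regeneration 1 h before detection reagent.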
Potency means the concentration at half of the fitted maximal effect.

Row | Structure (SMILES) | activity change, negative = inhibition [%] | Potency
1 | CC(C)(C)c1ccc(C(=O)CCCCl)cc1 | -27.7 | 
2 | CCN(CC)CC(=O)Nc1c(C)cccc1C(=O)OC | 1.05 | 
3 | CC(=O)O[C@H]1CC[C@@]2(C)C(=CC[C@@H]3[C@@H]2CC[C@]2(C)C(C(C)=O)=CC[C@@H]32)C1 | 1.11 | 
4 | CCCCCC(=O)O[C@]1(C(C)=O)CC[C@H]2[C@@H]3CCC4=CC(=O)CC[C@]4(C)[C@H]3CC[C@@]21C |  | 13.8 µM (active)
5 | O=c1[nH]c2ccccc2c(=O)n1CCCl | 4.64 | 
6 | CN1[C@@H]2CC[C@H]1CC(NC(=O)n1c(=O)[nH]c3ccccc31)C2 (some centres undefined) |  | 1.55 µM (active)
7 | CNC(=O)c1cnn(-c2nc(N)c3ncn([C@@H]4O[C@H](CO)[C@@H](O)[C@H]4O)c3n2)c1 | -13.2 | 
8 | COc1cc2c(cc1OC)C(=O)CC2 | -3.35 | 
9 | CN1C(=O)CC(C)(c2ccccc2)C1=O (centres undefined) | 9.79 | 
10 | Cc1cccc(C)c1NC(=O)c1cc(S(N)(=O)=O)c(Cl)cc1O | 9.61 | 
11 | CC(C)(C)NCC(O)COc1ccccc1OCC1CCCO1 (centres undefined) |  | 6.17 µM (active)
12 | O=C(CCCl)NCCc1ccccc1 | -15.7 | 
13 | Cc1cccc(OCC(O)CNC(C)(C)C)c1C (centres undefined) |  | 11 µM (active)

target: Cytochrome P450 3A4 (Homo sapiens) (UniProt P08684); test: Cytochrome P450 family 3 subfamily A member 4 (CYP3A4) small molecule antagonists: luciferase qHTS assay (AID 1645841); conditions: P450-Glo CYP3A4 enzyme assay, luciferin luminescence; series mostly up to 57.4 µM; activity change, negative = inhibition: at the top concentration; further: nearly all actives have a fitted effect of over 45% in size
Sequence (P08684 whole entry, looked up): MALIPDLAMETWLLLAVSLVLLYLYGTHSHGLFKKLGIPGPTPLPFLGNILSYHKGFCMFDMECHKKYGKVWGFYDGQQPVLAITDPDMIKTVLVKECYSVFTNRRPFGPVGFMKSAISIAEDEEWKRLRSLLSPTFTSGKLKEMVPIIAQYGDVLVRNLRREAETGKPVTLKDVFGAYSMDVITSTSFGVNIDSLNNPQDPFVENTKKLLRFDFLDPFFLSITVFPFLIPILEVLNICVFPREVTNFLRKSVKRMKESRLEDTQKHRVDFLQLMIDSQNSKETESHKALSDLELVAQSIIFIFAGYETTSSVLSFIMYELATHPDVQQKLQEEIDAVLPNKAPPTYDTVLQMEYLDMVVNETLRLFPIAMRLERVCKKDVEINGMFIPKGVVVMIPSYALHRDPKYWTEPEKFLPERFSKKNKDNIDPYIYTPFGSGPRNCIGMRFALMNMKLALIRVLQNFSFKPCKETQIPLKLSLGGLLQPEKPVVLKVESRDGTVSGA
Procedure, shortened: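 Luminescent CYP3A4 activity readout: compounds plus enzyme-substrate mix 10 min at room temperature, reaction started with NADPH regenerating system for 1 h, stopped with detection reagent, read after 20 min. Ketoconazole served as control.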

Row | Structure (SMILES) | activity change, negative = inhibition [%] | Potency
14 | OCc1cccnc1 | 16.8 | 
15 | Nc1ncnc2nc[nH]c12 | 31 | 
16 | NC(=O)NC1N=C([O][Al])NC1=O (centres undefined) |  | 5.49 µM (active)

target: Cytochrome P450 2C9 (Homo sapiens) (UniProt P11712); test: Cytochrome P450 family 2 subfamily C member 9 (CYP2C9) small molecule antagonists: luciferase biochemical (cell-free) qHTS assay (AID 1645842); conditions: P450-Glo CYP2C9 enzyme assay, luciferin luminescence; series mostly up to 57.4 µM; activity change, negative = inhibition: at the top concentration; further: nearly all actives have a fitted effect of over 55% in size; on activity change, negative = inhibition: on the % scale 0 is the no-effect control and ±100 the full control effect
Sequence (P11712 whole entry, looked up): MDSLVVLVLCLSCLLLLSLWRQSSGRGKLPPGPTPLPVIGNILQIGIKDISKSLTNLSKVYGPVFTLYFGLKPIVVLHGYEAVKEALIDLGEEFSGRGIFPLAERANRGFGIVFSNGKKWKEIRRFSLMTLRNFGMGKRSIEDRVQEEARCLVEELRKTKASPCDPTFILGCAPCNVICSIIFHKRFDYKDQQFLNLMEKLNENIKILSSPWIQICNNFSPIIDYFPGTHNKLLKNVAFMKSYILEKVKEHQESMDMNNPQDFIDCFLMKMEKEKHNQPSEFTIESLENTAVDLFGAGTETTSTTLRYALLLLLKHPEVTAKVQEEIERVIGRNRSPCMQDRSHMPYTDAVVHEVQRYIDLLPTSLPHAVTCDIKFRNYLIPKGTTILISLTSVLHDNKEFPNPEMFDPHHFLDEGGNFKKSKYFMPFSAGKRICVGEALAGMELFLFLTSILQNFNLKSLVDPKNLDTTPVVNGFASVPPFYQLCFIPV
Procedure, shortened: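 P450-Glo CYP2C9 system: proluciferin substrate with enzyme in mix containing 0.4% BSA, 10 min at room temperature, then NADPH regeneration solution added and incubated 1 h at 37C. Detection reagent stopped reaction; luminescence read after 20 min as RLU.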

Row | Structure (SMILES) | activity change, negative = inhibition | Potency
17 | CO/N=C(/C(=O)N[C@@H]1C(=O)N2C(C(=O)O)=C(Cn3nnc(C)n3)CS[C@H]12)c1csc(N)n1 | 1.08% | 
18 | CC(C)(C)c1ccc(C(=O)CCCCl)cc1 | -3.5% | 
19 | CCN(CC)CC(=O)Nc1c(C)cccc1C(=O)OC | 10.6% | 
20 | C=CC[N+]1([C@H]2C[C@H]3[C@@H]4CC[C@H]5C[C@H](OC(C)=O)[C@@H](N6CCCCC6)C[C@]5(C)[C@H]4CC[C@]3(C)[C@H]2OC(=O)CC)CCCCC1 | 13.7% | 
21 | OCc1cccnc1 | 6.24% | 
22 | CC1(C)O[C@@H]2C[C@H]3[C@@H]4CCC5=CC(=O)C=C[C@]5(C)[C@@]4(F)[C@@H](O)C[C@]3(C)[C@]2(C(=O)CO)O1 | -3.43% | 
23 | CCOC(=O)N1CCC(n2c(=O)[nH]c3cc(Cl)ccc32)CC1 |  | 11 µM (active)
24 | COc1ccc2nc(SCc3ncc(C)c(OC)c3C)[nH]c2c1 | -22.4% | 
25 | CC(=O)O[C@H]1CC[C@@]2(C)C(=CC[C@@H]3[C@@H]2CC[C@]2(C)C(C(C)=O)=CC[C@@H]32)C1 | -13.6% | 
26 | O=C1Cc2cc(Cl)ccc2N1 |  | 11 µM (active)
27 | CC(=O)N[C@@H](CO)C(=O)N[C@@H](CC(=O)O)C(=O)N[C@@H](CCCCN)C(=O)N1CCC[C@H]1C(=O)O (Ac-SDKP-OH) | 1.01% | 
28 | CCC(=O)O[C@]1(C(=O)COC)[C@@H](C)C[C@H]2[C@@H]3CCC4=CC(=O)C=C[C@]4(C)C3(F)[C@@H](O)C[C@@]21C (some centres undefined) |  | 24.5 µM (active)
29 | CN1N=C(C(N)=O)CCC1=O | 12.2% | 
30 | CC(=O)OCC[N+](C)(C)C | 0.276% | 
31 | CCCCCC(=O)O[C@]1(C(C)=O)CC[C@H]2[C@@H]3CCC4=CC(=O)CC[C@]4(C)[C@H]3CC[C@@]21C |  | 4.9 µM (active)
32 | Nc1ncnc2nc[nH]c12 | 11.7% | 
33 | O=C(Oc1ccccc1)c1ccccc1O | -4.77% | 

Row | Structure (SMILES) | activity change, negative = inhibition | Potency
34 | O=c1[nH]c2ccccc2c(=O)n1CCCl | 0.79% | 
35 | CCN1CCN(c2cc(-c3ccc(F)cc3)c3c(n2)CCCCCC3)CC1 | 0.806% [at 23.9 µM] | 
36 | CN1[C@@H]2CC[C@H]1CC(NC(=O)n1c(=O)[nH]c3ccccc31)C2 (some centres undefined) | 5.34% | 
37 | CNC(=O)c1cnn(-c2nc(N)c3ncn([C@@H]4O[C@H](CO)[C@@H](O)[C@H]4O)c3n2)c1 | 4.74% | 
38 | Nc1ccc(C(=O)N2CC3CC(CN(Cc4ccccc4)C3)C2)cc1 | -0.717% | 
39 | COc1cc2c(cc1OC)C(=O)CC2 | 25.8% | 
40 | C/C(=C1\CCOC(=O)S1)N(C=O)Cc1cnc(C)nc1N | 9.2% | 
41 | CN1C(=O)CC(C)(c2ccccc2)C1=O (centres undefined) | -6.98% | 
42 | Cc1cccc(C)c1NC(=O)c1cc(S(N)(=O)=O)c(Cl)cc1O | -16.7% | 
43 | NC(=O)NC1N=C([O][Al])NC1=O (centres undefined) | 8.26% | 
44 | CC(C)Cc1ccc(C(C)C(=O)OCc2ccccn2)cc1 (centres undefined) |  | 9.77 µM (active)
45 | COc1ccc(CCC(C)=O)cc1 | 1.28% | 
46 | Nc1nc2ccccc2n1Cc1ccc(F)cc1 | -15.3% | 
47 | CCC(C(=O)NC(=O)NC(C)=O)c1ccccc1 (centres undefined) | 3.98% | 
48 | O=C(O)[C@H](O)[C@@H](O)[C@H](O[C@@H]1O[C@H](CO)[C@H](O)[C@H](O)[C@H]1O)[C@H](O)CO | 7.2% | 
49 | CC(C)(C)NCC(O)COc1ccccc1OCC1CCCO1 (centres undefined) | -8.45% | 
